The source of these data is PubChem BioAssay (NCATS).

Molecules are shown by their SMILES. Inconclusive results are not listed. A call without a number means that no potency is given here. Activity calls are given as the source filed them. Calls come from the whole dose curve; as a rule, active = well fitted inhibition curve with a large enough effect; inconclusive = small, poorly fitted or top-dose-only effect; inactive = flat fitted curve, though single readings scatter. Where a SMILES comes first, the peptide text is derived from it. [ ]: non-standard residue; d: D form. pGlu = O=C1CC[C@@H](C(=O)O)N1
Potency is the fitted concentration of half-maximal effect.

This experiment relates to Zika virus NS2B-NS3 protease. Put plainly: Primary screen GU AMC qHTS for Zika virus inhibitors (AID 1347154). Note: nearly all actives have a fitted effect of over 70% in size. As to conditions: Zika NS2B-NS3 unlinked protease, AMC fluorogenic substrate; series mostly up to 54.1 µM. The source says:
Avindra Nath, Ph.D., National Institute of Neurological Disorders and Stroke (NINDS), Bethesda, MD
Radhakrishnan Padmanabhan, Ph.D., Georgetown University (GU), Washington D.C.
Zika Virus causes congenital defects, including microcephaly and is associated with Guillain-Barre syndrome, eningoencephalitis and myelitis in infected adult. […] Using a target-based approach, we hope to establish a screening paradigm to uncover novel, cell-active NS2B-NS3 protease (Zika Virus) specific inhibitors from NCATS' collection of small molecules using qHTS.
Early Translation Branch (ETB)
National Center for Advancing Translational Sciences (NCATS), Rockville, MD
National Institute of Health (NIH), Bethesda, Maryland
Padmanabhan lab provided the NS2B hydrophilic domain and NS3 protease domain in a noncovalent complex used for the unlinked assay. Control compound aprotinin is obtained from Thermo Scientific (#78432; Waltham, Massachusetts). NS2B-NS3 AMC substrate (Bz-Nle-Lys-Arg-Arg-AMC; Nle-KRR-AMC) purchased from Bachem (#I-1995; Torrance, CA). Ac-VKTGKR-AMC purchased from Genscript or Bachem, Ac-FAAGKR-AMC purchased from Genscript, Ac-GLVKRR-AMC purchased from Genscript, Ac-LKKR-AMC purchased from Genscript.
GU AMC unlinked NS2B-NS3 protease qHTS protocol
Briefly, 3 microL of Zika virus unlinked NS2B-NS3 protease (25 nM for linked final concentration), in assay buffer (10 mM Tris-HCl pH 8.0 with 0.01% Tween 20) was dispensed into a 1,536-well solid-bottom black plate (Greiner Bio One, Monroe, NC). […] Plates were then read immediately on a ViewLux High-throughput CCD imager (PerkinElmer, Waltham, MA) equipped with standard UV fluorescence optics (340(30) nm excitation, 450(20) nm emission) then incubated (room temperature, protected from light) for 15 minutes (~20% conversion). The change in fluorescence intensity over the 15-minute reaction period was normalized against no-inhibitor and no-enzyme controls and the resulting percent inhibition data were fitted to a 4-parameter Hill equation. Aprotinin was used as the intraplate control.
On to `CCCCCC[C@@H](CCC)C(=O)O`, for which the Potency entry is “inactive”.

In the case of `CC(C)C(=O)Nc1cccc(C2CN3CCSC3=N2)c1` (stereo not given), the Potency result is “inactive”.

In the case of `O=C1CCCc2c(O)cccc21`, the Potency result was “inactive”.

With `O=[N+]([O-])c1cncn1CCN1CCOCC1`, the Potency entry is “inactive”.

In the case of `CC1(C)O[C@@H]2C[C@H]3[C@@H]4C[C@H](F)C5=CC(=O)C=C[C@]5(C)[C@@]4(F)[C@@H](O)C[C@]3(C)[C@]2(C(=O)CO)O1`, the Potency entry was “inactive”.

In the case of `C#CC(C)(CC)OC(=O)c1ccccc1C(=O)O` (stereo not given), the Potency entry is “inactive”.

Take `O=C1NCCN1CCN1CCC(c2cn(-c3ccc(F)cc3)c3ccc(Cl)cc23)CC1`: the Potency result was “inactive”.

Turning to `Brc1ccccc1-c1ccccc1`, the Potency entry was “inactive”.

In the case of `COCCc1ccc(OCC2CO2)cc1` (stereo not given), the Potency result was “inactive”.

Take `Nc1nc(=O)n([C@@H]2O[C@H](CO)[C@@H](O)[C@@H]2F)cc1I`: the Potency result is “inactive”.

On to `c1ccc2occc2c1`, for which the Potency entry was “inactive”.

As for `CC(C)C[C@H](NC(=O)CNC(=O)[C@H](Cc1ccc(O)cc1)NC(=O)[C@H](CO)NC(=O)[C@H](Cc1c[nH]c2ccccc12)NC(=O)[C@H](Cc1cnc[nH]1)NC(=O)[C@@H]1CCC(=O)N1)C(=O)N[C@@H](CCCN=C(N)N)C(=O)N1CCC[C@H]1C(=O)NCC(N)=O` (stereo in doubt), the Potency result is “inactive”.

Take `O=[N+]([O-])c1nccn1CO[C@@H](CO)[C@H](O)CO`: the Potency entry is “inactive”.

With `CCCC(CCC)(C(=O)OCC)C(=O)OCC`, the Potency result is “inactive”.

Turning to `CCOC(=O)C(=O)CCc1ccccc1`, the Potency result is “inactive”.

As to `C1=CC2C3C=CC(C3)C2C1` (stereo not given), the Potency result was “inactive”.

With `C[N+]1(CC2COC(c3ccccc3)(c3ccccc3)O2)CCCCC1` (stereo not given), the Potency result was “inactive”.

For the compound `COc1cc2c(cc1OC)C(=O)CC2`, the Potency result is “inactive”.

Take `O=C1CC[C@H](C(=O)N2CCCCC2)N1`: the Potency result is “inactive”.

Consider `CO/N=C(\C(=O)O)c1csc(NC(=O)CCl)n1`, for which the Potency entry is “inactive”.

`Nc1c(I)cc(I)c(C(=O)N(CCC(=O)O)c2ccccc2)c1I`: the Potency result is “inactive”.

Regarding `CC(=O)OC/C=C(C)/C=C/C=C(C)/C=C/C1=C(C)CCCC1(C)C`, the Potency result is “inactive”.

In the case of `O=C(O)Cn1cnnn1`, the Potency result is “inactive”.

With `CN1CCC(N(Cc2cccs2)c2ccccc2)CC1`, the Potency entry was “inactive”.

On to `N#CC1(c2ccc(F)cc2)CCC(=O)CC1`, for which the Potency entry was “inactive”.

Take `CN1CCC(=C2c3ccccc3CCc3cccnc32)CC1`: the Potency result is “inactive”.

In the case of `Cc1sccc1Br`, the Potency result is “inactive”.

As to `[O-][n+]1cccc(/C(Cl)=N/OC[C@@H](O)CN2CCCCC2)c1`, the Potency entry was “inactive”.

For `CCCCCCCCCCCC[N+](C)(C)Cc1ccccc1`, the Potency result is “inactive”.

Turning to `COc1ccc2nc(SCc3ncc(C)c(OC)c3C)[nH]c2c1`, the Potency result was “inactive”.

For the compound `O=C(O)Cc1ccccc1Oc1ccc(Cl)cc1Cl`, the Potency entry was “inactive”.

Turning to `OCCCc1ccccc1`, the Potency result is “inactive”.

Turning to `CNC(=O)c1c(I)c(NC(C)=O)c(I)c(C(=O)O)c1I`, the Potency result was “inactive”.

In the case of `O=C1Nc2cc(Cl)ccc2Oc2ccccc21`, the Potency entry is “inactive”.

Consider `CCN(CC)CC(=O)Oc1ccc(NC(C)=O)cc1`, for which the Potency entry was “inactive”.

Take `COc1c(N2C[C@@H]3CCCN[C@@H]3C2)c(F)cc2c(=O)c(C(=O)O)cn(C3CC3)c12`: the Potency was 14.4 µM (active).

In the case of `CCNC(=O)[C@@H]1CCCN1C(=O)[C@H](CCCN=C(N)N)NC(=O)[C@H](CC(C)C)NC(=O)CNC(=O)[C@H](Cc1ccc(O)cc1)NC(=O)[C@H](CO)NC(=O)[C@H](Cc1c[nH]c2ccccc12)NC(=O)[C@H](Cc1cnc[nH]1)NC(=O)[C@@H]1CCC(=O)N1` ([pGlu]HWSYGLRP-NHEt), the Potency result was “inactive”.

Turning to `CCCCOCCOC(=O)c1cccnc1`, the Potency result is “inactive”.

Take `CC(=O)c1cc2ccccc2s1`: the Potency result was “inactive”.

With `CC(CC1c2ccccc2CCc2ccccc21)CN(C)C` (stereo not given), the Potency entry is “inactive”.
